# From PMC5540273 (PLoS ONE, 2017)
# Legend:
# Conditions in all cases: concentration: 1 μM, replicates: in singlicate; n = 1
# FGFR1 = system: FGFR1
# FGFR2 = system: FGFR2
# FGFR3 = system: FGFR3
# FGFR4 = system: FGFR4
# FGR = system: FGR
# FLT1 = system: FLT1
# FLT3-autoinhibited = system: FLT3-autoinhibited
# FLT3 = system: FLT3
# FLT4 = system: FLT4
# FRK = system: FRK
# FYN = system: FYN
# GAK = system: GAK
# GCN2(Kin.Dom.2,S808G) = system: T1, GCN2(Kin.Dom.2,S808G)
# T1 construct: gene EIF2AK4
# GRK1 = system: GRK1
# GRK2 = system: T2, GRK2
# T2 construct: gene ADRBK1
# GRK3 = system: T3, GRK3
# T3 construct: gene ADRBK2
# GRK4 = system: GRK4
# GRK7 = system: GRK7
# GSK3A = system: GSK3A
# GSK3B = system: GSK3B
# 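Note: KINOMEscan kinase panel screen.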
SMILES,%Inh (FGFR1),%Inh (FGFR2),%Inh (FGFR3),%Inh (FGFR4),%Inh (FGR),%Inh (FLT1),%Inh (FLT3-autoinhibited),%Inh (FLT3),%Inh (FLT4),%Inh (FRK),%Inh (FYN),%Inh (GAK),"%Inh (GCN2(Kin.Dom.2,S808G))",%Inh (GRK1),%Inh (GRK2),%Inh (GRK3),%Inh (GRK4),%Inh (GRK7),%Inh (GSK3A),%Inh (GSK3B)
COc1ccc(-c2coc3ccc(-c4nnc(SCc5ccc(OC)c(C(F)(F)F)c5)o4)cc23)cc1,0%,17%,17%,2%,0%,0%,19%,10%,13%,0%,3%,10%,0%,19%,0%,0%,0%,21%,25%,4%
O=C(Nc1cccc(-c2nn3ccccc3c2-c2ccnc(Nc3cccc(C(F)(F)F)c3)n2)c1)c1c(F)cccc1F [GSK292658],0%,20%,9%,0%,92.5%,78%,5%,62%,36%,72%,56%,3%,10%,3%,0%,0%,15%,3%,5%,4%
COc1cc2c(cc1OCCN1CCNCC1)ncc1c3ccc(C#N)cc3[nH]c21,0%,16%,21%,0%,2%,6%,95.8%,98.5%,0%,0%,3%,99.3%,92.5%,3%,0%,34%,88%,0%,0%,26%
Cc1ccc(C(=O)Nc2ccc(Nc3ccnc4cc(-c5nccs5)ccc34)cc2O)cc1.Cl [GW494702],0%,35%,13%,0%,73%,14%,0%,14%,0%,67%,25%,10%,0%,17%,0%,41%,17%,0%,0%,7%
O=C(NC1CCN(c2ccnc(Nc3ccc(F)cc3)n2)C1)c1cc2ccccc2s1 (stereo not drawn) [GSK1379716],0%,3%,16%,13%,25%,20%,0%,0%,3%,18%,26%,13%,7%,3%,14%,33%,0%,0%,0%,20%
CSc1cccc2c(-c3ccncn3)c(-c3ccc(F)cc3)nn12 [GW514786],0%,0%,4%,7%,10%,19%,0%,5%,0%,9%,17%,76%,0%,6%,7%,35%,100%,0%,5%,9%
Cc1ccc(C)c(NC(=O)NC2CCN(c3ccnc(Nc4ccc(F)cc4)n3)C2)c1 (stereo not drawn) [GSK1379720],0%,14%,2%,5%,24%,9%,0%,0%,0%,14%,27%,0%,0%,0%,0%,60%,7%,0%,0%,0%
Cc1ccc(S(=O)(=O)Nc2ccc(Nc3nccc(Nc4cccc5[nH]ncc45)n3)cc2)cc1 [GSK581271],0%,15%,7%,0%,56%,19%,0%,28%,5%,73%,41%,44%,0%,0%,0%,42%,0%,0%,24%,10%
Cc1ccc(F)c(C(=O)Nc2cccc(-c3nn4ccccc4c3-c3ccnc(Nc4cccc(F)c4)n3)c2)c1F [GSK361061],19%,0%,21%,11%,91.4%,94.5%,0%,78%,82%,86%,58%,52%,11%,0%,0%,0%,25%,0%,12%,21%
